Source: PubChem BioAssay AID570 (The Scripps Research Institute Molecular Screening Center, 2006)
Out of some 65,000 compounds screened, about 45 (0.07%) were called active.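 The calls were made as follows: active = inhibition above the mean of compound-free control plate wells plus 3 SD (cut at about 14% in these data); inactive = the rest.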 Only a selection was taken, and actives are over-represented in it overall.

Target: Collagenase 3 (Homo sapiens) (UniProt P45452)
Assay: inhibition of MMP13 collagenase activity – biochemical, FRET peptide cleavage, primary screen (AID 570);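 also: 0% = DMSO wells and 100% = wells with reference MMP-13 inhibitor after basal subtraction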
Settings: MMP-13 fTHP FRET cleavage, Mca fluorescence; at 4 µM; stronger effect = higher value

inhibition, inactive:
C=CCSc1nnc(Cn2c(=O)sc3ccccc32)n1C -10.7%
O=C(NCCN1CCOCC1)[C@H](Cc1ccccc1)N1C(=O)c2ccccc2C1=O 0.6%
CC(C)OC(=O)c1cc(NC(=O)C2C3CCC(O3)C2C(=O)O)cc(C(=O)OC(C)C)c1 (stereo not drawn) -25.2%
Cc1ccc(-c2noc(CSc3nnc(-c4ccccc4)n3C)n2)cc1 7.2%
CCN1C(=O)/C(=C\N2CCN(c3ccccc3)CC2)SC1=S 3.4%
Cc1cc(/C=N/n2cnnc2)c(C)n1-c1ccc2ncccc2c1 -12%
Cc1ccc(NC(=O)Cn2nc(C)c3ccccc3c2=O)c(C)c1 0.6%
CCOC(=O)C(CCOc1cccc(CC)c1)C(=O)OCC 4.3%
Cc1cc(C)nc(N2C(=O)CC(Cc3ccccc3)C2=O)n1 (stereo not drawn) 2.4%
C=CCn1c(COc2ccccc2C)nnc1SCC(=O)O 5.1%
CCn1c(SCC(=O)c2ccc(Cl)s2)nnc1-c1cccs1 -2.1%
OCc1n[nH]c(CO)n1 -2.9%
Cc1ccc(C(=O)CSc2nnc(Cn3nnc4ccccc43)n2C)cc1 7.7%
O=C(O)C1CCN(S(=O)(=O)N2CCOCC2)CC1 -0.5%
Cc1[nH]c2ccccc2c1C(=O)CSCC(=O)O -0.3%
Cn1c(=O)c2c(nc(Br)n2CCSc2nc3ccccc3o2)n(C)c1=O 0.1%
COc1ccccc1N(C(=O)Cn1nnc2ccccc21)C(C(=O)NCc1ccco1)c1ccc(C)o1 (stereo not drawn) 7.4%
COc1ccc(OC)c(NC(=O)CCN2CCC(C)CC2)c1 3.7%
COc1ccc(-n2nnc3c(=O)n(CC(=O)OCc4ccccc4)cnc32)cc1 1.8%
Cc1ccc(C(C)C)c(OCc2nnc(SCC(=O)Nc3nccs3)n2C)c1 -0.8%
COC(=O)c1c(-c2ccc(C)cc2)csc1N -8.5%
COc1cccc(NC(=O)C(C)Oc2ccccc2)c1 (stereo not drawn) 2.2%
Cc1cccc(-n2c(Cc3cc(=O)[nH]c(=O)[nH]3)nnc2SC(C)C)c1 2.4%
CC(C)(C)n1nnnc1C(c1cccs1)N(Cc1cccnc1)CC1CCCO1 (stereo not drawn) -3.9%
CC(C)(C)c1csc(NC2=NS(=O)(=O)c3ccccc32)n1 0.2%
O=C(O)CCSc1nnc(-c2ccccc2)n1-c1ccccc1 -3.8%
CN1CCN(c2cc(=O)n(-c3ccc(Cl)cc3)c(=O)[nH]2)CC1 0.4%
Nc1nonc1-c1noc(-c2ccc(Br)o2)n1 -4.4%
Cc1ccsc1-c1nc(CSCC(=O)NCCN2CCCC2)c(C)o1 -72.5%
NC(CSC12CC3CC(CC(C3)C1)C2)C(=O)O (stereo not drawn) 2.6%
CCc1c(C)nc(N2CCN(Cc3ccccc3)CC2)[nH]c1=O -7.8%
Cc1noc(C)c1CSc1nc2cc(S(=O)(=O)N3CCOCC3)ccc2o1 -0.9%
CC1CCCC(NC(=O)CN2CCN(Cc3ccc(Cl)cc3)C2=O)C1C (stereo not drawn) -0.6%
Cn1c(=O)n(CCc2ccccc2)c(=O)c2c1nc1n2CCCN1c1ccccc1 -0.2%
COc1ccccc1OCCC(=O)OCC(=O)NC(=O)NC(C)(C)C 3.7%
COc1ccccc1N1CC(O)=C(c2nc3ccccc3s2)C1=N -5.8%
CN(CCCC(=O)Nc1nccs1)S(=O)(=O)c1ccc(Cl)cc1 6%
Cn1c(/C(C#N)=C2/CCCCCN2)nc2ccccc21 12.4%
Cc1oc(-c2cccc(Cl)c2)[n+]([O-])c1C -6.2%
CC(C)N1C(=O)C2C(C(=O)NC3CCCCC3)C3C=CC2(O3)C1C(=O)NC1CCCC1 (stereo not drawn) -2.8%
Cc1cc(NC(=O)CN2CCCCC2C)nc2c1c(=O)oc1ccccc12 (stereo not drawn) 0.1%
CCCCN(C)C(=O)c1ccc2c(c1)N(CC)C(=O)c1ccccc1S2(=O)=O -4.5%
CC1(C)CC(=O)C(C=NCc2cccnc2)=C(O)C1 2.8%
O=C(OCc1ccccc1F)c1ccc2c(c1)OCCO2 -0.1%
CC1C=CCC2C(=O)N(c3cccc(C(=O)N4CCCCCC4)c3)C(=O)C12 (stereo not drawn) 4.6%
CCOc1ccccc1C(=O)NCc1ccco1 3.2%
COC(=O)c1ccc(Oc2nc(NC(C)C)nc(SC)n2)cc1 0.3%
CC12CN3CC(C)(CN(C1)C3c1ccc(Cl)cc1Cl)C2=O (stereo not drawn) 6.8%
COc1ccccc1N1CCN(C(=O)c2cn(-c3ccccc3)nc2-c2cccnc2)CC1 -5.4%
CCOC(=O)N1CCC(Nc2c(NCCCN3CCN(c4ccc(OC)cc4)CC3)c(=O)c2=O)CC1 2.1%
COC(=O)c1ccc(NC(=O)CSc2nnc(Cc3cccn3C)n2-c2ccc(F)cc2)cc1 -0.2%
O=c1[nH]c(=O)n(Cc2ccco2)c2c1C(C(F)(F)F)(C(F)(F)F)N=C(c1ccco1)N2 -3.7%
Cc1cccc(N2CCN(S(=O)(=O)c3ccc4c(c3)c(=O)n(C)c(=O)n4C)CC2C)c1 (stereo not drawn) 4.1%
CCCC(C(=O)N1CCOCC1)N1C(=O)C2C3C=CC(C3)C2C1=O (stereo not drawn) 4.6%
Cc1ccccc1CSc1nnc(-c2cccnc2)n1N 4.9%
COc1ccccc1NC(=O)CSc1nnc(-c2ccoc2C)n1CCc1ccccc1 -3.7%
CC(C)c1ccc(-c2nn[nH]n2)cc1 0.3%
COc1ccc(CNC2CCCCC2)cc1 5.3%
CCOC(=O)CSc1nnc(CNc2ccc(F)cc2)o1 -2.2%
CCCOC(=O)c1[nH]c2c(c1C)C(=O)CC(c1cc(OC)c(OC)c(OC)c1)C2 (stereo not drawn) 0.2%
CC(C)(C)c1ccc(C(=O)CSc2ncn[nH]2)cc1 1.3%
COc1ccc(-c2nnn(Cc3nc(N)nc(N4CCCCC4)n3)n2)cc1 7.6%
COc1ccc(O)c(C(=O)c2cnc3onc(C(C)C)c3c2)c1 8.5%
